In PubChem BioAssay (EPA / NIEHS) one finds outcome and AC50 data, which are given here for 40 compounds.

Active and inactive are the calls of the source. The calls were made as follows: active = hit-call score of the fitted dose curve at least 0.9, where 1 is the maximum; inactive = score below 0.9.

A short description of this assay: BSK_3C_TissueFactor: BioMAP Diversity Plus: 3C Assay for Tissue Factor Biomarker Activity (AID 2282997). The settings on record: BioMAP 3C HUVEC, tissue factor biomarker readout; actives raise or lower the signal. The method, then:
BSK_3C is a cell-based, multiplexed-readout assay that uses umbilical vein endothelium, a human vascular primary cell, with measurements taken at 24 hours after chemical dosing in a 96-well plate.BSK_3C_TissueFactor is an assay component measured in the BSK_3C assay. It measures Tissue Factor antibody related to regulation of gene expression using ELISA technology.Data from the assay component BSK_3C_TissueFactor was analyzed into 1 assay endpoint. This assay endpoint, BSK_3C_TissueFactor, was analyzed with bidirectional fitting relative to DMSO as the negative control and baseline of activity. Using a type of binding reporter, gain or loss-of-signal activity can be used to understand changes in the signaling as they relate to the gene F3. Furthermore, this assay endpoint can be referred to as a primary readout, because this assay has produced multiple assay endpoints where this one serves a signaling function. To generalize the intended target to other relatable targets, this assay endpoint is annotated to the cytokine intended target family, where the subfamily is coagulation factor.
The levels of cell surface (or secreted, indicated by the prefix "s") biomarker endpoints were measured by ELISA. Overt cytotoxicity to cells in confluent adherent cultures (all systems other than the BT system) was assessed by measuring total protein levels using sulforhodamine B (SRB) staining in parallel cultures at the time of biomarker measurements, indicated as SRB endpoints. For proliferation assays for adherent cell types, individual cell types are cultured at sub-confluence and relative cell numbers quantified by SRB staining at time points optimized for each system (48 h: 3C and CASM3C systems; 72 h: BT and HDF3CGF systems; 96 h: SAg system). SRB was performed by staining cells with 0.1% SRB after fixation with 10% TCA and reading wells at 560 nm.Viability and proliferation of PBMC (T cells) was quantified by Alamar Blue reduction for the SAg and BT systems. For PBMC viability (referred to as PBMC Cytotoxicity within the assay endpoint names), cells were plated (75,000/well in a 96-well plate) and then chemical samples added for 1 h before addition of activators, SEB and TSST-1 (20 ng/mL final concentration each). Cells were incubated for 90 h. Then, Alamar Blue (20 uL/well) (Invitrogen, Cat DAL1100) was added for 6 h, and the plates were read with a fluorescence microplate reader at 546/580 nm (excitation/emission). For PBMC proliferation, cells were plated and activated as above but incubated for only 16 h prior to addition of Alamar Blue. Plates were read after 6 h.
For the compound `CN1CCN(Cc2cc(-c3ccc4[nH]c(=O)oc4c3)co2)[C@@H](c2ccc(F)cc2)C1`, the result was inactive.

With `O=c1[nH]cc(F)c(=O)[nH]1`, the outcome was inactive.

Consider `CC=Cc1ccc(O)c(OC)c1`, for which the outcome was inactive.

For `CNCc1cc(F)ccc1Oc1ccc(Cl)c(Cl)c1`, the AC50 was 12.5 µM (active).

`Nc1ccc(S(=O)(=O)c2ccc(N)cc2)cc1`: the outcome was inactive.

Take `O=C(OCCCCCOC(=O)c1ccccc1)c1ccccc1`: the outcome was inactive.

In the case of `CC(=O)C(C)=CC1C(C)=CCCC1(C)C` (stereo not given), the outcome was inactive.

Regarding `Cc1oc(-c2ccccc2)nc1CCOc1cccc2c1ccn2CCC(=O)O`, the result was inactive.

`Cc1nc(C)nc(N2C[C@@H](C)N(c3ccnc([C@@H](C)O)n3)[C@@H](C)C2)n1`: the outcome was inactive.

For `CCOC(=O)CCC(=O)OCC`, the result was inactive.

On to `CC(C)c1ccc(C(=O)N=C(N)N)cc1S(C)(=O)=O`, for which the outcome was inactive.

`CCCCCCCCCCCCCCCC`: the outcome was inactive.

For the compound `CCc1c(C(=O)NN2CCCCC2)nn(-c2ccc(Cl)cc2Cl)c1-c1ccc(Br)cc1`, the half-maximal activity concentration (AC50) was 11.7 µM (active).

For the compound `CCOc1ccc2c(c1)C(C)=CC(C)(C)N2`, the result was inactive.

For `Cc1ccccc1Cl`, the result was inactive.

As for `CCCCCCC(=O)OCC`, the outcome was inactive.

`Clc1cc(Cl)c(Cl)cc1Cl`: the AC50 was 6.33 µM (active).

In the case of `CCNc1cccc(C)c1`, the result was inactive.

Take `O=[N+]([O-])C(CO)(CO)CO`: the result was inactive.

In the case of `Nc1nc(N)c2nc(CNc3ccc(C(=O)N[C@@H](CCC(=O)O)C(=O)O)cc3)cnc2n1`, the result was inactive.

As for `COc1ccc(C)cc1N`, the outcome was inactive.

For the compound `CCCCCCOCCO`, the outcome was inactive.

Turning to `Oc1ccc2c(c1)OC[C@@H](N1CCC(O)(c3ccc(F)cc3)CC1)[C@H]2O`, the outcome was inactive.

For `Nc1ccccc1N`, the outcome was inactive.

`C=CCOC(=O)c1ccccc1C(=O)OCC=C`: the result was inactive.

For `COc1cc(C=O)ccc1O`, the result was inactive.

For the compound `COC(=O)c1ccc(O)cc1`, the outcome was inactive.

Turning to `Cc1ccc(Cl)cc1`, the result was inactive.

`CC1(C)NC(=O)NC1=O`: the result was inactive.

Take `CC(=O)OCCOCCOCCOC(C)=O`: the result was inactive.

For `Cc1cccc(C)c1O`, the outcome was inactive.

`NC(=O)Cn1c(=O)cc(CCN2CCN(c3nccc4sccc34)CC2)c2ccc(F)cc21`: the result was inactive.

With `CCOC(=O)C(C)(C)Oc1ccc(Cl)cc1`, the outcome was inactive.

In the case of `Cc1ccc(C(C)C)c(O)c1`, the AC50 is 1.38 µM (active).

As to `Cc1ccc(C)c(O)c1C`, the outcome was inactive.

For `NS(=O)(=O)c1cc2c(cc1Cl)NCNS2(=O)=O`, the outcome was inactive.

Take `C1CCC(SSC2CCCCC2)CC1`: the AC50 is 20 µM (active).

For the compound `Cc1nc(-c2ccc3c(c2)CCN(CCC2CCC(NC(=O)/C=C/c4ccc(F)cc4)CC2)CC3)no1` (stereo not given), the result was inactive.

Turning to `CC(=O)OC/C=C(\C)CCC=C(C)C`, the result was inactive.

For `c1cc(-c2ccncc2)ccn1`, the outcome was inactive.

Broadly, the AC50 is the midpoint of the concentration-response curve, whichever way the signal moves.
